Source: PubChem BioAssay (NCI)
The panel holds about 79,000 compounds, 15% with a hit somewhere; the sample as a whole holds those more often. Activity calls are given as the source filed them. No stated cut-off is given here; in the data, active means growth inhibition above about 70%; inactive means the rest.

Experiments:
[1] = NCI Yeast Anticancer Drug Screen. Data for the wt1 strain (AID 149);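 further: 0% = growth of vehicle-treated wt1 cultures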; conditions: S. cerevisiae wt1 strain (SPY 50644) growth inhibition, stronger effect = higher value
Procedure, shortened: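 Readout: yeast growth inhibition, normalised to vehicle controls, in the wt1 strain exposed to test compounds.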

[2] = NCI Yeast Anticancer Drug Screen. Data for the rad50EPP+ strain (AID 151);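 further: 0% = growth of vehicle-treated control cultures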; conditions: S. cerevisiae rad50 mutant strain, stronger effect = higher value
Procedure, shortened: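 Genetically defined yeast (rad50EPP+, DNA damage repair alteration) is grown with compound, and inhibition of growth is expressed relative to vehicle-treated controls.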

[3] = NCI Yeast Anticancer Drug Screen. Data for the mgt1 strain (AID 153); conditions: S. cerevisiae mgt1 mutant growth inhibition, stronger effect = higher value
Procedure, shortened: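 In the mgt1 strain, test compounds were added and growth inhibition was determined relative to vehicle-treated controls.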

[4] = NCI Yeast Anticancer Drug Screen. Data for the rad50 strain (AID 155);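 further: 0% = growth of vehicle-only cultures of the same strain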; conditions: S. cerevisiae rad50 strain growth inhibition, stronger effect = higher value
Procedure, shortened: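 Compounds were tested on a yeast strain with an engineered DNA damage repair alteration; the reported value is growth inhibition normalised to vehicle treatment.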

[5] = NCI Yeast Anticancer Drug Screen. Data for the mec2-1 strain (AID 157); conditions: S. cerevisiae mec2-1 strain, stronger effect = higher value
Procedure, shortened: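 Each compound was tested on mec2-1 yeast, a strain altered in DNA damage repair or cell cycle control. Growth inhibition is reported relative to vehicle.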

[6] = NCI Yeast Anticancer Drug Screen. Data for the rad14 strain (AID 159);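 further: 0% = growth of vehicle-treated control cultures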; conditions: S. cerevisiae rad14 strain growth inhibition, stronger effect = higher value
Procedure, shortened: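 Compound-treated yeast with a defined DNA-repair lesion; growth inhibition normalised to vehicle-treated cultures.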

[7] = NCI Yeast Anticancer Drug Screen. Data for the sgs1 mgt1 strain (AID 161);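 further: 0% = growth of cultures given vehicle only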; conditions: S. cerevisiae sgs1 mgt1 strain, stronger effect = higher value
Procedure, shortened: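 Mutant yeast exposed to compound; growth scored against vehicle-only wells.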

[8] = NCI Yeast Anticancer Drug Screen. Data for the CLN2oe strain (AID 163);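 further: 0% = growth of vehicle-only control cultures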; conditions: S. cerevisiae CLN2oe strain, stronger effect = higher value
Procedure, shortened: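 First, the altered yeast strain was treated with each compound; second, its growth was measured; finally, inhibition was derived by comparison with vehicle controls.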

[9] = NCI Yeast Anticancer Drug Screen. Data for the cln2 rad14 strain (AID 165);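 further: 0% = growth equal to vehicle treated cultures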; conditions: S. cerevisiae cln2 rad14 strain, stronger effect = higher value
Procedure, shortened: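 Test compounds were added to cln2 rad14 yeast cultures; inhibition of growth was then determined by comparison with vehicle treatment.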

[10] = NCI Yeast Anticancer Drug Screen. Data for the bub3 strain (AID 167); conditions: S. cerevisiae bub3 mutant strain, stronger effect = higher value
Procedure, shortened: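 Growth of a checkpoint-deficient yeast mutant is measured after compound exposure. Values represent inhibition relative to vehicle.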

[11] = NCI Yeast Anticancer Drug Screen. Data for the wt2 strain (AID 169);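 further: 0% = growth of vehicle-treated yeast cultures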; conditions: S. cerevisiae wt2 strain growth inhibition, stronger effect = higher value
Procedure, shortened: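 The panel's yeast strains carry defined changes in DNA repair or cell cycle genes. Each strain is grown with compound, and growth loss is scored relative to vehicle.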

[12] = NCI Yeast Anticancer Drug Screen. Data for the mlh1 strain (AID 171);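 further: 0% = growth of vehicle-treated control cultures of the same strain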; conditions: S. cerevisiae mlh1 strain growth inhibition, stronger effect = higher value
Procedure, shortened: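 Inhibition values reflect reduced yeast growth in the presence of compound, referenced to vehicle controls, using a strain chosen for its alteration in DNA repair or cell cycle control.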

[13] = NCI Yeast Anticancer Drug Screen. Data for the sgs1 strain (AID 173);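 further: 0% = growth of vehicle-only control cultures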; conditions: S. cerevisiae sgs1 mutant, stronger effect = higher value
Procedure, shortened: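 Vehicle-treated cultures served as reference for growth inhibition of a yeast strain altered in DNA damage repair or cell cycle control after compound exposure.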

[14] = NCI Yeast Anticancer Drug Screen. Data for the mlh1 rad18 strain (AID 175); conditions: S. cerevisiae mlh1 rad18 strain growth inhibition, stronger effect = higher value
Procedure, shortened: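 Inhibition values reflect reduced growth of mutant yeast versus vehicle-treated controls following compound exposure; the mutations affect DNA damage repair.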

[15] = NCI Yeast Anticancer Drug Screen. Data for the rad18 strain (AID 177); conditions: S. cerevisiae rad18 mutant growth inhibition, stronger effect = higher value
Procedure, shortened: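 Steps: expose repair-mutant yeast to compound; measure growth; express as inhibition relative to vehicle control.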

[16] = at 5.0 µM (retest, dose inferred, filed as 0.5)
[17] = at 50.0 µM (retest, dose inferred, filed as 5.0)

Measured: growth inhibition

O=C1c2ccc(O)cc2C(=O)c2c(O)ccc(O)c21
active: [1]; at 11.0 µM 94% | [1]; at 33.0 µM 97% | [1]; at 100.0 µM 93% | [2]; at 11.0 µM 93% | [2]; at 33.0 µM 93% | [2]; at 100.0 µM 88% | [3]; at 11.0 µM 78% | [3]; at 33.0 µM 93% | [3]; at 100.0 µM 91% | [4]; at 11.0 µM 87% | [4]; at 33.0 µM 95% | [4]; [17] 90% | [4]; at 50.0 µM 71.2% | [4]; at 100.0 µM 89% | [5]; at 11.0 µM 87% | [5]; at 33.0 µM 95% | [5]; [17] 93% | [5]; at 100.0 µM 89% | [6]; at 11.0 µM 93% | [6]; at 33.0 µM 95% | [6]; at 100.0 µM 91% | [7]; [17] 90% | [7]; at 50.0 µM 77.2% | [8]; at 11.0 µM 92% | [8]; at 33.0 µM 94% | [8]; at 100.0 µM 91% | [9]; [17] 88% | [10]; at 33.0 µM 91% | [10]; [17] 92% | [10]; at 100.0 µM 88% | [11]; at 11.0 µM 92% | [11]; at 33.0 µM 96% | [11]; at 100.0 µM 90% | [12]; at 11.0 µM 88% | [12]; at 33.0 µM 94% | [12]; at 100.0 µM 91% | [13]; at 11.0 µM 90% | [13]; at 33.0 µM 95% | [13]; at 100.0 µM 91% | [14]; [17] 97% | [15]; at 11.0 µM 88% | [15]; at 33.0 µM 94% | [15]; at 100.0 µM 89%
inactive: [1]; at 1.2 µM 4% | [1]; at 3.7 µM 17% | [2]; at 1.2 µM 25% | [2]; at 3.7 µM 64% | [3]; at 1.2 µM 1% | [3]; at 3.7 µM 10% | [4]; at 1.2 µM 16% | [4]; at 3.7 µM 35% | [4]; [16] 53% | [5]; at 1.2 µM 9% | [5]; at 3.7 µM 28% | [5]; [16] 45% | [5]; at 50.0 µM 49.1% | [6]; at 1.2 µM 10% | [6]; at 3.7 µM 27% | [7]; [16] 50% | [8]; at 1.2 µM 7% | [8]; at 3.7 µM 21% | [9]; [16] 32% | [9]; at 50.0 µM 51% | [10]; at 1.2 µM -2% | [10]; at 3.7 µM 0% | [10]; [16] 18% | [10]; at 11.0 µM 62% | [10]; at 50.0 µM 29% | [11]; at 1.2 µM 1% | [11]; at 3.7 µM 19% | [12]; at 1.2 µM 4% | [12]; at 3.7 µM 20% | [13]; at 1.2 µM 3% | [13]; at 3.7 µM 19% | [14]; [16] 48% | [14]; at 50.0 µM 68.7% | [15]; at 1.2 µM 6% | [15]; at 3.7 µM 17%

Nc1cccc2cc(Cl)cnc12
active: [2]; at 100.0 µM 76% | [4]; [17] 98% | [4]; at 50.0 µM 71% | [4]; at 100.0 µM 87% | [5]; [17] 98% | [5]; at 100.0 µM 78% | [10]; at 100.0 µM 81% | [14]; [17] 100% | [15]; at 33.0 µM 82% | [15]; at 100.0 µM 90%
inactive: [1]; at 1.2 µM -26% | [1]; at 3.7 µM -26% | [1]; at 11.0 µM -28% | [1]; at 33.0 µM -23% | [1]; at 100.0 µM 63% | [2]; at 1.2 µM -3% | [2]; at 3.7 µM 5% | [2]; at 11.0 µM 11% | [2]; at 33.0 µM 39% | [3]; at 1.2 µM -2% | [3]; at 3.7 µM -2% | [3]; at 11.0 µM 7% | [3]; at 33.0 µM 10% | [3]; at 100.0 µM 64% | [4]; at 1.2 µM 18% | [4]; at 3.7 µM 24% | [4]; [16] 62% | [4]; at 11.0 µM 31% | [4]; at 33.0 µM 47% | [5]; at 1.2 µM 12% | [5]; at 3.7 µM 10% | [5]; [16] 53% | [5]; at 11.0 µM 13% | [5]; at 33.0 µM 7% | [5]; at 50.0 µM 20.9% | [6]; at 1.2 µM -36% | [6]; at 3.7 µM -31% | [6]; at 11.0 µM -36% | [6]; at 33.0 µM -31% | [6]; at 100.0 µM 58% | [7]; [16] 3% | [7]; [17] 10% | [7]; at 50.0 µM 59.7% | [8]; at 1.2 µM 2% | [8]; at 3.7 µM -4% | [8]; at 11.0 µM -23% | [8]; at 33.0 µM -16% | [8]; at 100.0 µM 38% | [9]; [16] 52% | [9]; [17] 41% | [9]; at 50.0 µM 49.3% | [10]; at 1.2 µM 3% | [10]; at 3.7 µM 10% | [10]; [16] 41% | [10]; at 11.0 µM 8% | [10]; at 33.0 µM 13% | [10]; [17] 18% | [10]; at 50.0 µM 38.5% | [11]; at 1.2 µM -34% | [11]; at 3.7 µM -18% | [11]; at 11.0 µM -20% | [11]; at 33.0 µM -15% | [11]; at 100.0 µM 34% | [12]; at 1.2 µM -40% | [12]; at 3.7 µM -41% | [12]; at 11.0 µM -40% | [12]; at 33.0 µM -33% | [12]; at 100.0 µM 49% | [13]; at 1.2 µM -32% | [13]; at 3.7 µM -31% | [13]; at 11.0 µM -14% | [13]; at 33.0 µM 0% | [13]; at 100.0 µM 64% | [14]; [16] 55% | [14]; at 50.0 µM 67.3% | [15]; at 1.2 µM 13% | [15]; at 3.7 µM 27% | [15]; at 11.0 µM 61%
